# Laboratory results reported in PMC5998130.
# Target: Smad nuclear-interacting protein 1 (UniProt Q8TAD8)
# Test: mass-spectrometry hit list; affinity purification or IP with mass spectrometry
substance,measurement,value
"DNA-directed RNA polymerase II subunit RPB1, P24928",listed as a hit,yes
